# Laboratory results published in PubChem BioAssay (Tox21).
# Where “and” joins values, the source holds several entries; their conditions need not be identical. Identical values can stand only once. Inconclusive results are not listed. A call without a number means that no potency is given here. Some compounds were tested as several samples or in several runs, with calls that do not always agree. Calls of active or inactive are those of the source. Unless noted, calls come from the whole dose curve; as a rule, active = well fitted curve in the direction sought with a large enough effect in the repeat runs; inconclusive = weak or mixed curves; inactive = no such curve, though single readings can be large; an effect the other way counts as inactive or inconclusive.
# Legend:
# [1] = qHTS assay to identify small molecule antagonists of the estrogen receptor alpha (ER-alpha) signaling pathway using the BG1 cell line in the presence of 0.1 nM 17-beta-estradiol - cell viability counter screen (AID 1259241); note: nearly all actives have a fitted effect of over 40% in size
# Outline: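 Measures cytotoxicity alongside the ER-alpha antagonist readout: VM7Luc4E2 cells, charcoal-stripped serum, 0.1 nM 17beta-estradiol final, 22 hr compound incubation at 37C, CellTiter-Fluor fluorescence.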
# [2] = qHTS assay to identify small molecule antagonists of the androgen receptor (AR) signaling pathway using the MDA cell line in the presence of 0.5 nM R1881 - cell viability counter screen (AID 1259242); note: nearly all actives have a fitted effect of over 45% in size
# Outline: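 qHTS format. MDA-kb2 (MMTV-luc, AR/GR responsive) + cpd + 0.5 nM R1881 final, 16 hr 37C/0% CO2 → CellTiter-Fluor 30 min → fluorescence intensity.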
# [3] = molecular target: Estrogen receptor (Homo sapiens) (UniProt P03372); assay: qHTS assay to identify small molecule antagonists of the estrogen receptor alpha (ER-alpha) signaling pathway using the BG1 cell line in the presence of 0.1 nM 17-beta-estradiol (AID 1259244); note: nearly all actives have a fitted effect of over 50% in size; note: potency is the fitted concentration of half-maximal effect
# Estrogen receptor (Homo sapiens), sequence (P03372 whole entry, looked up): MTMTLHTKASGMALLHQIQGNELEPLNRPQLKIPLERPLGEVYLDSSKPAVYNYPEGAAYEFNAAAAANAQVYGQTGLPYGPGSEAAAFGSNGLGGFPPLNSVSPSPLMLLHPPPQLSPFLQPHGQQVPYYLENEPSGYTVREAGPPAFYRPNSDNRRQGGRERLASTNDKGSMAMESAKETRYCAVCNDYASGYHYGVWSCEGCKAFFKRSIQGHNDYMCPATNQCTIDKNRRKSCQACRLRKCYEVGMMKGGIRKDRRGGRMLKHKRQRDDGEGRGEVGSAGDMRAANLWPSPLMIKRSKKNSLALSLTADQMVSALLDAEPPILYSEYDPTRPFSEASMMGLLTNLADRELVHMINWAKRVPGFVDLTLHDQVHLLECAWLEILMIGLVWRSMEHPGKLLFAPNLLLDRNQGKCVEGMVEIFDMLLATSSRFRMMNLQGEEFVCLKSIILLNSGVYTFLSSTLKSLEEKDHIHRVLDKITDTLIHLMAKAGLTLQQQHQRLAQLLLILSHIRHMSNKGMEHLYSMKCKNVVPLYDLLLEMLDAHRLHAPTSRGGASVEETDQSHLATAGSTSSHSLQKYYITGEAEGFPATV
# Outline: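 Reporter is a stably transfected luciferase under four estrogen responsive elements in VM7Luc4E2 cells expressing native full-length ER-alpha; inhibition of 0.1 nM (final) 17beta-estradiol-driven signal over 22 h is read by luminescence.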
# [4] = qHTS assay to identify small molecule phospholipidosis (PLD) inducers (AID 1259344; active = well fitted curve in the direction sought with a large enough effect; an effect the other way counts as inactive or inconclusive)
# Outline: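 Accumulated phospholipid, stained red by LipidTOX during 24 h compound treatment of HepG2 cells at 37 C, is quantified from images as pit number and intensity, normalised per cell using Hoechst-stained nuclei.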
# [5] = qHTS assay to identify small molecule HDAC inhibitors (AID 1259364); note: potency is the fitted concentration of half-maximal effect;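 note: wild-type HCT-116 cells with endogenous class I/II HDAC activity; nearly all actives have a fitted effect of over 45% in size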
# Outline: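 Quantitative high-throughput format: overnight-seeded HCT-116 cells got compounds for 2 hr at 37C; HDAC-Glo I/II reagent added, 30 min RT, luminescence measured.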
# [6] = qHTS assay to identify small molecule HDAC inhibitors - cell viability counter screen (AID 1259365); note: series mostly up to about 92 µM; nearly all actives have a fitted effect of over 50% in size
# Outline: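 Following a 2hr exposure of overnight-plated wild-type HCT-116 cells to DMSO-delivered compounds, CellTiter-Glo was added and luminescence recorded after 30min at room temperature.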
# [7] = qHTS assay to identify small molecule agonists of the sonic hedgehog signaling (Shh) pathway - cell viability counter screen (AID 1259366); note: nearly all actives have a fitted effect of over 50% in size; note: potency is the fitted concentration of half-maximal effect
# Outline: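 After a 4hr attachment at 37C, NIH/3T3 cells bearing an integrated Gli1-driven luciferase reporter were dosed with compounds. Treatment lasted 24hr, with the final hour including CellTiter-Fluor for a fluorescence viability measurement.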
# [8] = qHTS assay to identify small molecule antagonists of the sonic hedgehog signaling (Shh) pathway - cell viability counter screen (AID 1259367); note: nearly all actives have a fitted effect of over 55% in size; note: potency is the fitted concentration of half-maximal effect
# Outline: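 CellTiter-Fluor signal in conditioned medium-stimulated 3T3 Gli1-Luc cells, 23 hr compound exposure, 37C.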
# [9] = qHTS assay to identify small molecule agonists of the sonic hedgehog signaling (Shh) pathway (AID 1259368; calls by dose curve; note: nearly all actives have a fitted effect of over 15% in size; note: potency is the fitted concentration of half-maximal effect)
# Outline: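 Quantitative high-throughput format using a Gli1-driven firefly luciferase reporter line derived from NIH/3T3 cells. After a 24 hr compound treatment at 37 C and 5% CO2, luminescence reported Gli1 response element activity.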
# [10] = molecular target: Androgen receptor (Homo sapiens) (UniProt P10275); assay: qHTS assay to identify small molecule antagonists of the androgen receptor (AR) signaling pathway using the MDA cell line in the presence of 0.5 nM R1881 (AID 1259243); note: nearly all actives have a fitted effect of over 50% in size; note: potency is the fitted concentration of half-maximal effect
# Androgen receptor (Homo sapiens), sequence (P10275 whole entry, looked up): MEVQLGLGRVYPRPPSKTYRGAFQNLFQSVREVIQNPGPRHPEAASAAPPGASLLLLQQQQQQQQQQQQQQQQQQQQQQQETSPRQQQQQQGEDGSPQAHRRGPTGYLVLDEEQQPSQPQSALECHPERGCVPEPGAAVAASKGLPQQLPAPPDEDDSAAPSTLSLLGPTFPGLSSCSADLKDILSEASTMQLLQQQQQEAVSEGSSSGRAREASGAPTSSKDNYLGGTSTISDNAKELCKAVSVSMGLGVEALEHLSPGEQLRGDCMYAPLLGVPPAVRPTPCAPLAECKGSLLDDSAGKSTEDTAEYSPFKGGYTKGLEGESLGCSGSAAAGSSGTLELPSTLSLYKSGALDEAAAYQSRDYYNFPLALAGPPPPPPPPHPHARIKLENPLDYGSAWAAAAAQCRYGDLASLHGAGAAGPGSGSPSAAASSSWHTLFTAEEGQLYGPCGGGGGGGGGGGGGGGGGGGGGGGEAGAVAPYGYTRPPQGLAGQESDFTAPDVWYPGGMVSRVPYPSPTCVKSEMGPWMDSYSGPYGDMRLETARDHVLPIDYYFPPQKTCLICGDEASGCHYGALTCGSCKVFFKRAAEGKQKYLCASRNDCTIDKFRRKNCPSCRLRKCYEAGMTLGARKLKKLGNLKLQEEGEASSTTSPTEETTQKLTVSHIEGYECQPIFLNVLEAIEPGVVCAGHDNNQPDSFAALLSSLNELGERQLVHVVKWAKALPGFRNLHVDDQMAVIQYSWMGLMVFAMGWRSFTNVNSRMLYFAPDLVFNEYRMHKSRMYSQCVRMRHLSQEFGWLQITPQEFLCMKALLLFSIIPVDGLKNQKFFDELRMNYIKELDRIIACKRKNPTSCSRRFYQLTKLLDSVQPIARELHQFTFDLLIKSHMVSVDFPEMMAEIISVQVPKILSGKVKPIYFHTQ
# Outline: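 Antagonist mode quantitative HTS in MDA-kb2 MMTV-luciferase cells, agonist R1881 at 0.5 nM final, 16 hr exposure at 37C and 0% CO2, luminescent detection.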
Compound,Potency [1],Potency [2],Potency [3],outcome [4],Potency [5],Potency [6],Potency [7],Potency [8],Potency [9],Potency [10],PLD induction [4]
CCC(C(=O)OCCOCCN(CC)CC)c1ccccc1 (centres undefined),inactive,inactive,inactive,inactive,inactive,inactive,inactive,inactive,inactive,–,–
O=C(NCCCN1CCOCC1)c1ccc(Cl)cc1,inactive,inactive,inactive,inactive,inactive,–,inactive,inactive,inactive,–,–
Cc1oncc1C(=O)Nc1ccc(C(F)(F)F)cc1,inactive,inactive,inactive,inactive,2.43 µM (active) and 1.88 µM (active),inactive,inactive,61.1 µM (active) and inactive,15.4 µM (active) and 9.44 µM (active),–,–
CC(=O)Oc1ccc(C(=C2CCCCC2)c2ccc(OC(C)=O)cc2)cc1,inactive,inactive,inactive,inactive,inactive,inactive,inactive,inactive,inactive,–,–
C=CC(=C)CCCC(C)(C)OC(C)=O,inactive,inactive,–,–,inactive,inactive,inactive,inactive,inactive,inactive,–
COc1cc2ncnc(Nc3ccc(F)c(Cl)c3)c2cc1OCCCN1CCOCC1,inactive,inactive,–,inactive,inactive,–,15 µM (active),–,inactive,26.6 µM (active),–
CCn1cc(C(=O)O)c(=O)c2cc(F)c(N3CCNCC3)nc21,inactive,inactive,inactive,inactive,inactive,inactive,inactive,inactive,inactive,–,–
CCCCCCCCCOC(C)=O,inactive,inactive,inactive,–,inactive,inactive,inactive,inactive,inactive,–,–
CCCCC(CC)COC(=O)COc1ccc(Cl)cc1C (centres undefined),inactive,inactive,inactive,–,inactive,inactive,inactive,inactive,inactive,–,–
CC(Cl)C(Cl)Cl (centres undefined),inactive,inactive,inactive,–,inactive,inactive,inactive,inactive,–,–,–
N#C[C@@H]1C[C@@H]2C[C@@H]2N1C(=O)[C@@H](N)C12CC3CC(CC(O)(C3)C1)C2,inactive,inactive,inactive,–,inactive,–,inactive,inactive,inactive,–,-3.21% [at 7.66 µM] (inactive)
C1COCO1,inactive,inactive,inactive,–,inactive,inactive,inactive,inactive,inactive,–,–
CCOC(=O)OCC,inactive,inactive,inactive,–,inactive,inactive,inactive,inactive,inactive,–,–
CC(C)(CCl)c1ccccc1,inactive,inactive,inactive,–,inactive,inactive,inactive,inactive,–,–,–
O=C(/C=C/c1ccccc1)OCCCc1ccccc1,inactive,inactive,inactive,–,inactive,inactive,inactive,inactive,–,–,–
CCN(Cc1cccc(S(=O)(=O)O)c1)c1ccc(C(=C2C=CC(=[N+](CC)Cc3cccc(S(=O)(=O)[O-])c3)C=C2)c2ccccc2)cc1,inactive,inactive,inactive,–,inactive,inactive,inactive,inactive,inactive,–,–
O=C(CCCCCCC(=O)Nc1ccccc1)NO,inactive,inactive,3.35 µM (active),inactive,–,–,–,–,inactive,–,–
O=C(O)c1cccnc1C(=O)O,inactive,inactive,inactive,–,inactive,inactive,inactive,inactive,inactive,–,–
COCC(O)CO (centres undefined),inactive,inactive,inactive,–,inactive,inactive,inactive,inactive,inactive,–,–
CN(C)CCOC1=Cc2ccccc2Sc2ccc(Cl)cc21,inactive,inactive,inactive,inactive,–,–,–,inactive,inactive,–,–
CCCCCCCCCCOS(=O)(=O)O,inactive,inactive,inactive,–,inactive,inactive,inactive,inactive,inactive,–,–
CC1=CC(O)CC(C)(C)C1 (centres undefined),inactive,inactive,inactive,–,inactive,inactive,inactive,inactive,inactive,–,–
CCC1(C)CC(=O)NC1=O (centres undefined),inactive,inactive,inactive,inactive,inactive,–,inactive,inactive,inactive,–,–
CC(=O)CC(c1ccc([N+](=O)[O-])cc1)c1c(O)c2ccccc2oc1=O (centres undefined),inactive,inactive,inactive,inactive,inactive,–,–,inactive,inactive,–,–
CC(C)OCC1CO1 (centres undefined),inactive,inactive,inactive,–,inactive,inactive,inactive,–,–,–,–
Cc1oc(C)c(C(=O)Nc2ccccc2)c1C,inactive,inactive,24.3 µM (active),–,27.3 µM (active),inactive,inactive,inactive,–,–,–
CCCOc1ccc(S(=O)(=O)N2CCN(CC)CC2)cc1-c1nc2c(CC)n(Cc3ccccn3)nc2c(=O)[nH]1,inactive,inactive,inactive,–,inactive,inactive,–,–,–,–,–
